From PubChem BioAssay (NCATS)
Inconclusive results are not listed. Entries that show only a call come without a potency. Activity calls are given as the source filed them. Calls follow the shape of the dose curve; as a rule, active = well fitted curve in the direction sought with a large enough effect; inconclusive = small, poorly fitted or top-dose-only effect, or another doubt; inactive = no such curve, though single readings can be large; an effect the other way counts as inactive or inconclusive. Where a SMILES comes first, the peptide text is derived from it.

Columns and labels:
[1] = Primary qHTS for inhibitors of nuclear receptor binding SET domain protein 2 (NSD2) in an isogenic RCH-ACV NSD2 p.E1099K mutant (9B) (AID 1645876); also: nearly all actives have a fitted effect of over 70% in size; also: potency is read from the fitted curve at half-maximal effect
[2] = Primary qHTS for inhibitors of nuclear receptor binding SET domain protein 2 (NSD2) in an RCH-ACV wild type WT cells (2C) (AID 1645877); also: nearly all actives have a fitted effect of over 70% in size; also: potency is read from the fitted curve at half-maximal effect
[3] = Viability counterscreen for antagonist of constitutive androstane receptor (CAR) against the NCATS DSHEA and TCM libraries (AID 1794837);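 also: compound exposure lasted 24 h before viability reading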
Source text: Assay Development and Screening Technology Laboratory (ADST)
National Center for Advancing Translational Sciences (NCATS), Rockville, MD
National Institute of Health (NIH), Bethesda, Maryland
Dietary Supplements and Natural Products have minor oversight of their safety and efficacy. We assembled a collection of Dietary Supplements and Natural Products (DSNP) as well as Traditional Chinese Medicinal (TCM) Plant extracts, which were screened against an in vitro panel of assays, including a liver cytochrome p450 enzyme panel, CAR/PXR signaling pathways, and P-gp transporter assays, to assess their activity. This pipeline facilitated the interrogation of Natural Product-Drug Interaction (NaPDI) through prominent metabolizing pathways. In addition, we compared the activity profiles of the DSNP/TCM substances with those of an approved drug collection. […] Overall, we highlight four significant bioactivity profiles (measured by p-values) as examples of this prediction. […]
8; Detector 1; Fluorescence intensity; ViewLux plate reader (excitation 405 nm, emission 540 nm). […]
11; Detector 2; Luminescence intensity; ViewLux. […]
8. Fluorescence intensity (Ex/Em = 405 nm/540 nm) is obtained using the ViewLux plate reader to determine cell viability. […]
10. Luminescence intensity is read using the ViewLux detector. […]

[4] = Viability counterscreen for agonist of constitutive androstane receptor (CAR) against the NCATS DSHEA and TCM libraries (AID 1794838)
Outline: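 HepG2-CYP2B6-hCAR cells (2,500/well) attached 5 h, then got compounds plus 0.75 uM PK11195 final. After 24 h at 37C, viability read by CellTiter-Fluor fluorescence (Ex/Em 405/540 nm).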

[5] = biological target: Nuclear receptor subfamily 1 group I member 3 (Homo sapiens) (UniProt Q14994); assay: Primary qHTS for agonist of constitutive androstane receptor (CAR) against the NCATS DSHEA and TCM libraries (AID 1794839);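 also: HepG2 cells expressing human CAR with a CYP2B6 reporter plus PK11195 antagonist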
Chain of Nuclear receptor subfamily 1 group I member 3 (Homo sapiens) (Q14994 whole entry, looked up): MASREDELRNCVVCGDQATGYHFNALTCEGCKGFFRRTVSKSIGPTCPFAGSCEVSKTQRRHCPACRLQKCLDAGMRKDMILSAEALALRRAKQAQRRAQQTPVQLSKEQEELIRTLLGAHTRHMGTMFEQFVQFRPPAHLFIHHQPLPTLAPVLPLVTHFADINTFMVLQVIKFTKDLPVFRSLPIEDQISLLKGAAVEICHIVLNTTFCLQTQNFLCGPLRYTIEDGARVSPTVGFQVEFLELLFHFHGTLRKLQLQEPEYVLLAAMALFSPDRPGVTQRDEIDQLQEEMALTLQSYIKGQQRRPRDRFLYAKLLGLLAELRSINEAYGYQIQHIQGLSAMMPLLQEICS
Outline: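 HepG2-CYP2B6-hCAR cells (2,500/well) were attached for 5 h, then treated for 24 h at 37 °C with compounds plus 0.75 µM PK11195. Luciferase luminescence (ONE-Glo) was read, with CellTiter-Fluor viability (Ex/Em 405/540 nm).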

[6] = HepG2 viability counterscreen (readout 2: ATP content) against the NCATS DSHEA and TCM libraries (AID 1794840);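 also: HepG2 cells exposed to substances for about 24 h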
Outline: (§1)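 HepG2 cells (1,000 cells/well) attached ~4 h, then treated ~24 h at 37C with substances. Protease activity read by GF-AFC (25 uM final, 30 min, Ex/Em 380/510 nm); ATP content then by CellTiter-Glo luminescence.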

[7] = HepG2 viability counterscreen (readout 1: protease activity) against the NCATS DSHEA and TCM libraries (AID 1794841);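 also: cells exposed to compounds for about 24 h before the protease read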
Outline: as §1

CCCCCCCC(=O)[O-].CCCCCCCC(=O)[O-].[Zn+2]
Potency [1]: inactive
Potency [2]: inactive

Cc1onc(-c2c(Cl)cccc2Cl)c1C(=O)Cl
Potency [1]: inactive
Potency [2]: inactive

CCCOc1ccc2c(c1)CC[C@@H]1[C@@H]2CC[C@]2(C)C(OC)CC[C@@H]12 (stereo not given in full)
Potency [1]: inactive
Potency [2]: inactive

O=C(O)C1CCC1
Potency [1]: inactive
Potency [2]: inactive

c1ccc2c(c1)CCc1ccccc1N2
Potency [1]: inactive
Potency [2]: inactive

C1=CC2C3C=CC(C3)C2C1 (stereo not given)
Potency [1]: inactive
Potency [2]: inactive

O=C(c1ccco1)N1CCNCC1
Potency [1]: inactive
Potency [2]: inactive

COC(=O)c1cc(S(N)(=O)=O)ccc1OC
Potency [1]: inactive
Potency [2]: inactive

C/C=C(/C(=C/C)c1ccc(OC(C)=O)cc1)c1ccc(OC(C)=O)cc1
Potency [1]: 5.31 µM (active)
Potency [2]: 3.76 µM (active)

CO[C@@H]1[C@@H](OC)[C@H](C)[C@@](O)(CC(=O)O)O[C@H]1[C@H](C)[C@H]1O[C@@]2(CC[C@@](C)([C@H]3CC[C@@](C)([C@@H]4O[C@@H]([C@H]5O[C@](C)(O)[C@H](C)C[C@@H]5C)C[C@@H]4OC4C[C@H](OC)[C@@H](OC)[C@H](C)O4)O3)O2)C[C@H](O)[C@H]1C (stereo not given in full)
Potency [1]: 0.596 µM (active)
Potency [2]: 0.531 µM (active)

CC(=O)c1ccc(O)c(C(N)=O)c1
Potency [1]: inactive
Potency [2]: inactive

COc1ccc(/C(C)=C/C(=O)O)c(OC)c1
Potency [1]: inactive
Potency [2]: inactive

COCCOCC(OC)OC
Potency [1]: inactive
Potency [2]: inactive

Cc1sccc1Br
Potency [1]: inactive
Potency [2]: inactive

N#CC1(c2ccc(F)cc2)CCC(=O)CC1
Potency [1]: inactive
Potency [2]: inactive

COc1ccccc1OCC1CNC(=O)O1 (stereo not given)
Potency [1]: inactive
Potency [2]: inactive

CC(C)NC(=O)c1ccc(C=O)cc1
Potency [1]: inactive
Potency [2]: inactive

O=C(CCCl)NCCc1ccccc1
Potency [1]: inactive
Potency [2]: inactive

OCCCc1ccccc1
Potency [1]: inactive
Potency [2]: inactive

CN1CCN(N)CC1
Potency [1]: inactive
Potency [2]: inactive

N[C@@H](Cc1cc(I)c(O)c(I)c1)C(=O)O
Potency [1]: inactive
Potency [2]: inactive

CCOC(=O)c1ccc(O)c(O)c1
Potency [1]: 9.44 µM (active)
Potency [2]: 13.3 µM (active)

CSCC[C@H](NC(=O)[C@H](Cc1c[nH]c2ccccc12)NC(=O)CCNC(=O)OC(C)(C)C)C(=O)N[C@@H](CC(=O)O)C(=O)N[C@@H](Cc1ccccc1)C(N)=O
Potency [1]: inactive
Potency [2]: inactive

CN1N=C(C(N)=O)CCC1=O
Potency [1]: inactive
Potency [2]: inactive

COCCc1ccc(OCC2CO2)cc1 (stereo not given)
Potency [1]: inactive
Potency [2]: inactive

OC1(c2ccc(Cl)cc2)CCNCC1
Potency [1]: inactive
Potency [2]: inactive

Cc1ncc([N+](=O)[O-])n1C
Potency [1]: inactive
Potency [2]: inactive

O=C(O)CCCC[P+](c1ccccc1)(c1ccccc1)c1ccccc1
Potency [1]: inactive
Potency [2]: inactive

O=C1Nc2cc(Cl)ccc2Oc2ccccc21
Potency [1]: inactive
Potency [2]: inactive

CCCCCCCCCCCCCC[N+](C)(C)C
Potency [1]: 0.237 µM (active)
Potency [2]: 0.266 µM (active)

Clc1ccc2c(c1)Nc1ccccc1S2
Potency [1]: inactive
Potency [2]: inactive

O=C(O)c1[nH]n(-c2ccc(S(=O)(=O)O)cc2)c(=O)c1N=Nc1ccc(S(=O)(=O)O)cc1
Potency [1]: inactive
Potency [2]: inactive

CO/N=C(\C(=O)O)c1csc(NC(=O)CCl)n1
Potency [1]: inactive
Potency [2]: inactive

Cc1cccc(C)c1NC(=O)c1ccc(N)cc1
Potency [1]: inactive
Potency [2]: inactive

Cc1c(N)cccc1C(F)(F)F
Potency [1]: inactive
Potency [2]: inactive

CCOC(=O)CN1CCCC1=O
Potency [1]: inactive
Potency [2]: inactive

Cc1cc(=O)oc2cc(O[C@@H]3SC[C@@H](O)[C@H](O)[C@H]3O)ccc12
Potency [1]: inactive
Potency [2]: inactive

Oc1ccccc1-c1nnco1
Potency [1]: inactive
Potency [2]: inactive

CCOC(=O)C(O)c1ccccc1 (stereo not given)
Potency [1]: inactive
Potency [2]: inactive

CN1Cc2cc(C(=O)N3CCC(C4CCNCC4)CC3)ccc2N[C@@H](CC(=O)O)C1=O
Potency [1]: inactive
Potency [2]: inactive

Nc1nnnn1-c1ccccc1
Potency [1]: inactive
Potency [2]: inactive

CC(NCCC(c1ccccc1)c1ccccc1)c1ccccc1 (stereo not given)
Potency [1]: 18.8 µM (active)
Potency [2]: 18.8 µM (active)

O=C(O)c1cn(C2CC2)c2cc(Cl)c(F)cc2c1=O
Potency [1]: inactive
Potency [2]: inactive

CCN1CCCC1CN (stereo not given)
Potency [1]: inactive
Potency [2]: inactive

CN(C)CCN1CCN(c2cccc(Cl)c2)C1=O
Potency [1]: inactive
Potency [2]: inactive

CC(=O)c1cc2ccccc2s1
Potency [1]: inactive
Potency [2]: inactive

OCc1cccnc1
Potency [1]: inactive
Potency [2]: inactive

CC(=O)N[C@@H](CO)C(=O)N[C@@H](CC(=O)O)C(=O)N[C@@H](CCCCN)C(=O)N1CCC[C@H]1C(=O)O (Ac-SDKP-OH)
Potency [1]: inactive
Potency [2]: inactive

CCN(CC)CCN
Potency [1]: inactive
Potency [2]: inactive

COc1ccc(CCC(C)=O)cc1
Potency [1]: inactive
Potency [2]: inactive

Brc1ccccc1-c1ccccc1
Potency [1]: inactive
Potency [2]: inactive

CC(NC(CCc1ccccc1)C(=O)O)C(=O)N1C(=O)N(C)CC1C(=O)O (stereo not given)
Potency [1]: inactive
Potency [2]: inactive

CCOC(=O)C(=O)CCc1ccccc1
Potency [1]: inactive
Potency [2]: inactive

Cc1[nH]cnc1-c1ccc(Cl)cc1
Potency [1]: inactive
Potency [2]: inactive

CN1C(=O)c2ccccc2C1=O
Potency [1]: inactive
Potency [2]: inactive

O=C(O)CCCC[C@@H]1SC[C@@H]2NC(=O)N[C@@H]21
outcome [3]: inactive
outcome [4]: inactive
outcome [5]: inactive
outcome [6]: inactive
outcome [7]: inactive
